Shown are actives, neighbours in structure and some others; about 3.2% of the full set was active somewhere.
Tb PYK inh – qHTS of Trypanosoma Brucei Inhibitors | actives 0.12% (n = 410,000) | pyruvate kinase (Trypanosoma brucei), Q57TT1 | TbPYK enzyme, Kinase-Glo Plus ATP luminescence, 45 min | AID 624173, 2012 | Potency, µM (titrated, usually from 76.8 µM), without a hit: at the top dose activity, negative = inhibition, actives largely listed as inhibitors; note: nearly all actives have a fitted effect of over 50% in size
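ADP (130 uM final) triggers the TbPYK reaction after compound addition; incubation is 45 min at room temperature. Kinase-Glo Plus is then added and luminescence imaged. Normalized data are fitted to concentration-effect curves.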
RE007 growth inh – qHTS Assay for Inhibitors of the HIV-1 protein Vpr; S. pombe RE007 Vpr strain, BacTiter-Glo ATP luminescence, 24 h; Potency, µM (top dose mostly 92.2 µM), for the others: at the top dose activity change, negative = less growth, usual class: inhibitors; actives 0.21% (n = 360,000); AID 651644, 2012; active = well fitted falling curve with a large enough effect; inconclusive = small, poorly fitted or top-dose-only effect; inactive = no such curve, though single readings can be large or run the other way; note: nearly all actives have a fitted effect of over 50% in size
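Fission yeast strain RE007, carrying one chromosomally integrated HIV-1 vpr copy, was seeded at OD 0.01 in PMG+AL medium with 23 nL pinned compound. After 24 h at 30 °C and 99% humidity, viability was read by BacTiter-Glo luminescence.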
LmPK inhibitor – qHTS Assay for Inhibitors of Leishmania Mexicana Pyruvate Kinase (LmPK); Q27686; actives 0.37% (n = 290,000); Potency, µM (highest dose often 57.5 µM), without a hit: top-dose activity change, negative = inhibition, usual class: inhibitors; purified LmPK, Kinase-Glo ATP luminescence, 1 h
Target sequence (Q27686 whole entry, looked up): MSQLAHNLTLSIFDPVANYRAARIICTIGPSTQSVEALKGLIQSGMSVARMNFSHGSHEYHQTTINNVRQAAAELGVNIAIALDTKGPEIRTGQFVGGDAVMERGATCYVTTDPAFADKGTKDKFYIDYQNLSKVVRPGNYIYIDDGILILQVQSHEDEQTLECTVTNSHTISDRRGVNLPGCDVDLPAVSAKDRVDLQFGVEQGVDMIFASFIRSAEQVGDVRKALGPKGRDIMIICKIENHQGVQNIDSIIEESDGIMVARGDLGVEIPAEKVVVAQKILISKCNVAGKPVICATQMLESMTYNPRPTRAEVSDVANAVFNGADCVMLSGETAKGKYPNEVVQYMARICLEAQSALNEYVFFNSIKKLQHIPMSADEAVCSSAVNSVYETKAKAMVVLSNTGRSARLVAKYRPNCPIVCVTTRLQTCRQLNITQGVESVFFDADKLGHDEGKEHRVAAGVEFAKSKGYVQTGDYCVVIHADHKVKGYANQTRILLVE
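qHTS format; LmPK 0.1 nM; substrates PEP 0.5 mM and ADP 0.1 mM. One-hour room-temperature incubation, then coupled luciferase luminescence; 0.5 nM enzyme wells mark activation.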
AMA1-RON2 inh – qHTS for Inhibitors of AMA1-RON; Towards Development of Antimalarial Drug Lead: Primary Screen | Plasmodium falciparum AMA1 (3D7) - RON2 peptide interaction | actives 0.2% (n = 360,000) | Potency, µM (highest dose often 58.2 µM), inactives show at the highest dose activity change, negative = inhibition, actives largely listed as inhibitors | AlphaScreen AMA1-biotinylated RON2 peptide binding;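 note: 0% = vehicle wells and -100% = peptide control; nearly all actives have a fitted effect of over 45% in size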
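AMA1 (3D7) with his tag at 25 nM final met compounds first, then biotinylated RON2 peptide at 25 nM; detection used donor plus acceptor beads, 10 µg/mL apiece, read by AlphaScreen after 30 min at room temperature.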
Sm TGR block – qHTS Assay for the Inhibitors of Schistosoma Mansoni Peroxiredoxins; Schistosoma mansoni thioredoxin glutathione reductase (TGR), Q962Y6; purified TGR, DTNB reduction, TNB absorbance 405 nm; Potency, µM (top dose mostly 114 µM), for the others: at the top dose activity change, negative = inhibition, hits mostly inhibitors; actives 3% (n = 360,000); note: nearly all actives have a fitted effect of over 60% in size
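Kinetic colorimetric format: TGR-catalysed, NADPH-driven DTNB reduction monitored via TNB absorbance. Enzyme dispensed at 20 nM; compound exposure 15 min at room temperature before reaction start.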
An asterisk follows results filed as active; [ ] = another dose, or the depositor's remark. Unless noted, calls come from the whole dose curve; as a rule, active = well fitted curve in the direction sought with a large enough effect; inconclusive = small, poorly fitted or top-dose-only effect, or another doubt; inactive = no such curve, though single readings can be large; an effect the other way counts as inactive or inconclusive. Unless noted, % is set by controls: 0 for no effect and ±100 for the full control effect; potency is the fitted concentration of half-maximal effect.

For CCn1c(=O)n(CC)c2cc(N3CCCCC3)c(NC(=O)Nc3ccccc3Cl)cc21 the results were Tb PYK inh -8.9% and Sm TGR block -17.3%.
CCOc1ccc(C(=O)CCN2CCCCCC2)cc1 was read as Tb PYK inh -19.8%, RE007 growth inh 15.8µM*, LmPK inhibitor -5.8%, AMA1-RON2 inh 12.2% and Sm TGR block 0.316µM*.
For Cc1ccc2c(c1)nc(SCC(O)c1ccc(Br)cc1)n2C (stereo not drawn) the results were Tb PYK inh -4.1% and Sm TGR block -2.7%.
For COC(=O)CCC(=O)OC1(C)C(=O)C2=CN(CCN3CCOCC3)C(c3ccc(OC)cc3)=CC2=C(Br)C1=O (stereo not drawn) the results were LmPK inhibitor -2.1%[11.5 µM] and Sm TGR block inconclusive.
CCOc1ccc(OCc2cccc(C(=O)O)c2)cc1 was read as Tb PYK inh inconclusive, RE007 growth inh inconclusive, LmPK inhibitor 6.31µM*, AMA1-RON2 inh 0.0% and Sm TGR block -6.2%.
COc1ccc(-c2cc(C(F)F)n3ncc(C(=O)N4CCN(C(=O)c5ccco5)CC4)c3n2)cc1 was read as Tb PYK inh 0.2%, RE007 growth inh -6.6%, LmPK inhibitor 3.2%, AMA1-RON2 inh 7.8% and Sm TGR block 28.2µM*.
For Cc1ccc(NCCC(=O)c2cccs2)cc1Cl the results were Tb PYK inh -9.7%, RE007 growth inh -14.6%, LmPK inhibitor 6.1%, AMA1-RON2 inh -6.8% and Sm TGR block 3.98µM*.
Screening Cc1cccc(NCCC(=O)c2ccc(Br)cc2)c1 returned Tb PYK inh -5.2%, RE007 growth inh inconclusive, LmPK inhibitor -3.5%, AMA1-RON2 inh -4.2% and Sm TGR block 5.62µM*.
CC1CCCCC12NC(=O)N(CC(=O)NC(=O)Nc1ccc3c(c1)OCCO3)C2=O (stereo not drawn) was read as Tb PYK inh 0.1%, RE007 growth inh 3.6%, LmPK inhibitor 2.8%, AMA1-RON2 inh 3.9% and Sm TGR block 70.8µM*.
`COc1ccc(S(=O)(=O)NCC(c2ccco2)S(=O)(=O)c2cccs2)cc1C` (stereo not drawn) gave Tb PYK inh -4.3% and Sm TGR block 0.1µM*.
For COc1ccc(N=C2S/C(=C\c3ccc(Cl)c([N+](=O)[O-])c3)C(=O)N2CCN(C)C)cc1 the results were Tb PYK inh -3.6%, LmPK inhibitor -2.0%, AMA1-RON2 inh 14.1µM* and Sm TGR block -0.2%.
COc1ccc(OCCC(=O)OCC(=O)NCc2ccco2)cc1 was read as Tb PYK inh inconclusive, RE007 growth inh -4.1%, LmPK inhibitor 5.0%, AMA1-RON2 inh -8.4% and Sm TGR block 50.1µM*.
For CCc1ccc(OC(=O)/C=C/c2ccco2)cc1 the results were Tb PYK inh -2.0%, RE007 growth inh 5.4%, LmPK inhibitor -13.3%, AMA1-RON2 inh -10.0% and Sm TGR block 28.2µM*.
COc1ccc(-c2cc(-c3ccccc3)nc3c2COc2ccc(F)cc2-3)cc1 was read as Tb PYK inh -0.4% and Sm TGR block 8.5%.
Screening CCN(CC)S(=O)(=O)c1ccc(Cl)nc1 returned Tb PYK inh -0.6%, RE007 growth inh -19.4%, LmPK inhibitor -3.8%[11.5 µM], AMA1-RON2 inh 0.1% and Sm TGR block 21.3%.
O=C(/C=C/c1ccccc1)Nc1cc(-c2nc3ccccc3o2)ccc1Cl was read as Tb PYK inh 0.2% and Sm TGR block 0.4%.
CC(=O)c1c(C)oc2ccc(N(C(=O)Oc3ccccc3)S(=O)(=O)c3ccc(Cl)cc3)cc12 was read as Tb PYK inh -3.1% and Sm TGR block -3.4%.
`CC(C)Sc1ncc(Cl)c(C(=O)Nc2nnc(C(C)C)s2)n1` gave Tb PYK inh 2.1% and Sm TGR block -0.3%.
`CN(Cc1ccccc1)C(=O)CSc1nc(-c2ccc(F)cc2)cc(C(F)(F)F)n1` gave Tb PYK inh -1.8% and Sm TGR block 1.3%.
`CC(/C=C/C=C(\C)C(=O)O[C@@H]1O[C@H](CO[C@@H]2O[C@H](CO)[C@@H](O)[C@H](O)[C@H]2O)[C@@H](O)[C@H](O)[C@H]1O)=C\C=C\C=C(C)\C=C\C=C(/C)C(=O)O[C@@H]1O[C@H](CO[C@@H]2O[C@H](CO)[C@@H](O)[C@H](O)[C@H]2O)[C@@H](O)[C@H](O)[C@H]1O` gave Tb PYK inh -1.4%.
`O=C(Nc1cccc2nsnc12)c1ccc(-c2ccc(Br)cc2)o1` gave Tb PYK inh -10.1%, RE007 growth inh -11.8%, LmPK inhibitor -1.4%, AMA1-RON2 inh 7.2% and Sm TGR block 35.5µM*.
`CCCCN(CC)CCNC(=O)CN1C(=O)COc2ccc(S(=O)(=O)N3CCOCC3)cc21` gave Tb PYK inh -4.5% and Sm TGR block -3.1%.
For O=C(CN1C(=O)COc2ccccc21)NCCc1ccc(Cl)cc1 the results were Tb PYK inh 1.7% and Sm TGR block 15.4%.
Screening N#Cc1c(NCCCO)nc(-c2ccco2)c2c1CCCC2 returned Tb PYK inh -9.9%, RE007 growth inh -10.4%, LmPK inhibitor 3.6%, AMA1-RON2 inh 9.9% and Sm TGR block 6.31µM*.
O=C(Nc1ccc(C(=O)O)cc1)/C(=C\c1ccco1)NC(=O)c1ccccc1 was read as Tb PYK inh -2.1%, RE007 growth inh -3.3%, LmPK inhibitor 5.3% and AMA1-RON2 inh -4.6%.
`CN(C)CCNC(=O)c1ccc2c(c1)NC(=O)C(CS(=O)(=O)Cc1cccc(Br)c1)N2` (stereo not drawn) gave Tb PYK inh -9.4% and Sm TGR block inconclusive.
COc1cccc(C2Nc3ccccc3-c3nnc(SCc4ccccc4)nc3O2)c1OC (stereo not drawn) was read as Tb PYK inh -1.5% and Sm TGR block -1.0%.
Screening CCN(CC)c1ccc(NC2=C(Cl)C(=O)c3ccccc3C2=O)cc1 returned Tb PYK inh -18.8%, RE007 growth inh inconclusive, LmPK inhibitor inconclusive, AMA1-RON2 inh 6.31µM* and Sm TGR block 2.24µM*.
Cc1ccccc1C[C@H](C(=O)O)N1C(=O)c2ccc(C(=O)O)cc2C1=O was read as Sm TGR block 9.2%.
COc1cc(OC)c(-c2nn3c(-c4ccco4)nnc3s2)cc1OC was read as Tb PYK inh -10.2%, RE007 growth inh 1.9%, LmPK inhibitor -1.5%, AMA1-RON2 inh -6.1% and Sm TGR block 11.2µM*.
